According to PubChem BioAssay AID1117361 (Southern Research Institute, 2015):
Among all 3,600 compounds or so, about 900 (25%) were called active. The rule behind the calls is not given here. A selection follows. Results with a measured potency or affinity are listed apart.

molecular target: Protein Tat (Human immunodeficiency virus type 1 group M subtype B (isolate HXB2)) (UniProt P04608); assay: HIV-1 Tat–TAR interaction blockers – biochemical, fluorescence polarization, FAM-labeled TAR RNA, counter-screen for Vif-APOBEC3G degradation inhibitor project, dose response (AID 1117361); conditions: Tat-TAR RNA binding; series mostly up to 100 µM; inhibition: at the top concentration

Q: How did the outcome turn out when `Cc1ccc([C@H]2C(C(=O)O)=CC[C@@H](c3cccc(Cl)c3)N2S(=O)(=O)c2ccc(C)cc2)cc1` was run?
A: inactive

Q: How did the “inhibition” value turn out when `COc1ccccc1-n1nnnc1SCC(=O)Nc1cc(C)on1` was run?
A: 1.35% (inactive)

Q: How did the “inhibition” value turn out when `O=c1cc2oc3cc(O)c(O)cc3c(-c3ccccc3O)c-2cc1O` was run?
A: 10.3% (inactive)

Q: `OC(CN1CCCCC1)CN1CCCCC1` was tested. Which “inhibition” value did it give?
A: 9.46% (inactive)

Q: Which outcome does the source give for `CS(=O)(=O)N(CC(=O)N1CCN(Cc2ccccc2)CC1)c1ccc2c(c1)OCCO2` here?
A: inactive

Q: `CSCCC(CO)NC(=O)OCc1ccccc1` (configuration not stated) was tested. Which “inhibition” value did it give?
A: 2.7% (inactive)

Q: `C[C@H](NC(=O)OCc1ccccc1)C(=O)NNC(=O)[C@H](C)NC(=O)OCc1ccccc1` was tested. Which “inhibition” value did it give?
A: 16.5% (inactive)

Q: With `O=C(Nc1nnc(C2CC2)o1)c1ccc(S(=O)(=O)N2CCCc3ccccc32)cc1` as the compound, how does the outcome read?
A: inactive

Q: `Cc1ccc(N2CC(NC(=O)N3CCN(C(=O)c4ccco4)CC3)CC2=O)cc1` (configuration not stated) was tested. Which “inhibition” value did it give?
A: 6.35% (inactive)

Q: Which “inhibition” value does the source give for `CSc1ccc(C2Nc3ccccc3-c3cc(C)nn32)cc1` (configuration not stated) here?
A: 2.05% (inactive)

Q: Which outcome does the source give for `O=C(Nc1ccc2c(c1)OCO2)c1cccc(S(=O)(=O)N2CCCC2)c1` here?
A: inactive

Q: Which “inhibition” value does the source give for `COc1ccc(S(=O)(=O)Nc2ccc3c(c2)OCO3)cc1C` here?
A: 4.77% (inactive)

Q: How did the “inhibition” value turn out when `O=C(CCc1ccc(S(=O)(=O)NCCc2ccccc2)cc1)Nc1ccc2c(c1)OCO2` was run?
A: 1.36% (inactive)

Q: Which outcome does the source give for `O=S(=O)(Nc1ccc2c(c1)OCCO2)c1cnc[nH]1` here?
A: inactive

Q: With `CS(=O)(=O)N1CCCCC1CCN1CCCCC1` (configuration not stated) as the compound, how does the “inhibition” value read?
A: 3.67% (inactive)

Q: For `CC1(C)CC(=O)C(C2NCCc3ccccc32)=C(O)C1` (configuration not stated), which outcome is on record?
A: inactive

Q: `CCN(CC)CC(=O)Nc1nn(-c2ccccc2)nc1C(N)=O` was tested. Which outcome did it give?
A: inactive

Q: `Cc1ccc(S(=O)(=O)n2cnc3ccccc32)c(C)c1` was tested. Which outcome did it give?
A: inactive

Q: For `CCCCNC(=O)c1c(O)c2cccc3c2n(c1=O)CCC3`, which “inhibition” value is on record?
A: 5.41% (inactive)

Q: For `N#CC1(c2ccc(NC(=O)c3ccccc3F)cc2)CCCC1`, which outcome is on record?
A: inactive

Q: For `CCCCCn1c(CN2CCN(c3cc(Cl)ccc3C)CC2)nc2c1c(=O)[nH]c(=O)n2C`, which “inhibition” value is on record?
A: 0.68% (inactive)

Q: For `CCOc1c(OC)cccc1C1CC(=O)Nc2cc3c(cc21)OCCO3` (configuration not stated), which outcome is on record?
A: inactive

Q: How did the “inhibition” value turn out when `CCc1ccccc1N(CC)C(=O)CCc1nc(-c2ccc(C)cc2)no1` was run?
A: 0.68% (inactive)

Q: Which outcome does the source give for `NS(=O)(=O)c1ccc(NC(=O)COC(=O)CC2Sc3ccccc3NC2=O)cc1` (configuration not stated) here?
A: inactive

Q: With `COc1cc(C(C2C(=O)CC(C)(C)CC2=O)C2C(=O)CC(C)(C)CC2=O)cc(OC)c1OC` as the compound, how does the “inhibition” value read?
A: 6.35% (inactive)

Q: For `O=C(Nc1cc(Cl)ccc1Oc1ccccc1)c1cnccn1`, which “inhibition” value is on record?
A: 1.36% (inactive)

Q: `Cc1cn(C2CCCCO2)c(=O)[nH]c1=O` (configuration not stated) was tested. Which “inhibition” value did it give?
A: 3.67% (inactive)

Q: With `CN(C)NC1CCS(=O)(=O)C1` (configuration not stated) as the compound, how does the “inhibition” value read?
A: 27% (inactive)

Q: With `O=C(Cn1cnc2c(nnn2Cc2ccc(F)cc2)c1=O)NCc1ccco1` as the compound, how does the “inhibition” value read?
A: 6.82% (inactive)

Q: For `Cn1nnnc1SCC(=O)NCc1ccco1`, which “inhibition” value is on record?
A: 22.3% (inactive)

Q: How did the outcome turn out when `COc1ccc2c(c1OC)C(=O)OC2Nc1nc(-c2cc3cc([N+](=O)[O-])ccc3oc2=O)cs1` (configuration not stated) was run?
A: inactive

Q: For `CCOc1ccc(CCNC(=O)C2CC(C)=CCC2C(=O)O)cc1OCC` (configuration not stated), which “inhibition” value is on record?
A: 1.67% (inactive)

Q: `CCC(Sc1nc2cc(OC)c(OC)cc2c(=O)n1Cc1ccco1)C(=O)NCCOC` (configuration not stated) was tested. Which “inhibition” value did it give?
A: 1.36% (inactive)

Q: `COc1ccc2c(=O)c3c(=O)n(-c4ccc(C)cc4)c(-c4ccccc4)nc3oc2c1` was tested. Which outcome did it give?
A: inactive

Q: How did the “inhibition” value turn out when `CCN1/C(=C(\O)c2ccccc2)C(=O)c2ccccc2S1(=O)=O` was run?
A: 6.08% (inactive)

Q: With `COc1ccc(C2C(C#N)=C(N)Oc3n[nH]c(C)c32)cc1Cn1nnc2ccccc21` (configuration not stated) as the compound, how does the outcome read?
A: inactive

Q: `NC(=O)C1CCN(C(=O)C23CC4CC(CC(C4)C2)C3)CC1` was tested. Which “inhibition” value did it give?
A: 2.05% (inactive)
